PubChem BioAssay (Tox21)
Where “and” joins values, the source holds several entries; their conditions need not be identical. Equal values may be shown once. Values without a mark were called inactive. Calls of active or inactive are those of the source. The call rests on the fitted dose curve.

Assay: qHTS assay to identify small molecule agonists of the estrogen related receptor (ERR) signaling pathway from Tox21 library (AID 1224849); further: nearly all actives have a fitted effect of over 15% in size
Conditions: ERR reporter cell line, ONE-Glo luciferase, 18 h; at 42.5 µM (top of the series)
Excerpt: National Center for Advancing Translational Sciences [NCATS]
NIH Chemical Genomics Center [NCGC]
U.S. Environmental Protection Agency [EPA]
National Institutes of Environmental Health Sciences [NIEHS]
National Toxicology Program [NTP]
Estrogen related receptors (ERRs), the first orphan nuclear receptors discovered, play an important role in the control of cellular energy metabolism. ERRs are required for high-energy production in response to the environmental challenges. ERR-alpha was also identified as an adverse marker for breast cancer progression; ERR-alpha-positive tumors have a poor prognosis. To screen and to identify environmental compounds that perturb the ERR signaling pathways could provide valuable information for potential therapeutic or preventive measures in the treatment of metabolic disease. For identifying ERR agonists, ERR cell line (provided by NTP) has been used to screen Tox21 10K library.
The ERR cells were dispensed at 2,000 cells/5 ul/well in 1536-well white plates using a Multidrop dispenser. After the assay plates were incubated at a 37 C/5% CO2 incubator for 6 hours, 23 nL of compounds dissolved in DMSO, positive and negative controls or DMSO only was transferred to the assay plate by a pin tool. The plates were incubated at 37 C for 18 hours. 4 ul/well of One-Glo reagent was added into the assay plates using a Flying Reagent Dispenser. After 30-minute incubation at room temperature, the luminescence intensity in the plates was measured using a ViewLux plate reader.
On the % scale 0 is the no-effect control and ±100 the full control effect.

Row | SMILES | activity change, positive = activation [%]
1 | CCn1cc(C(=O)O)c(=O)c2ccc(C)nc21 | 4.67
2 | O=C(O)/C=C\C(=O)O | 6.09

Same assay, conditions: ERR reporter cell line, ONE-Glo luciferase, 18 h; at 92.4 µM (top of the series)

Row | SMILES | activity change, positive = activation
3 | CCn1cc(C(=O)O)c(=O)c2ccc(C)nc21 | 4.5% and 0.305%
4 | O=C(O)/C=C\C(=O)O | 3.24% and 1.53%

Same assay, conditions: ERR reporter cell line, ONE-Glo luciferase, 18 h; at 92.4 µM (top of the series) unless noted

Row | SMILES | activity change, positive = activation
5 | Nc1ccc(N)c2ccccc12 | -69.5%
6 | O=C1OC(=O)c2c(Cl)c(Cl)c(Cl)c(Cl)c21 | -2.98%
7 | ClC1=C(Cl)[C@]2(Cl)[C@@H]3[C@@H](Cl)[C@H]4O[C@H]4[C@@H]3C1(Cl)C2(Cl)Cl | -26.9%
8 | Cc1cc(C)c(C(=O)P(=O)(c2ccccc2)c2ccccc2)c(C)c1 | -54.9%
9 | Oc1c(I)cc(I)cc1I | -24.5%
10 | CCC1C(=O)OCC1Cc1cncn1C (stereo not given) | 4.65% [at 42.5 µM]
11 | COc1ccc(C(c2ccc(OC)cc2)C(Cl)(Cl)Cl)cc1 | -35.3%
12 | c1ccc2c(c1)ccc1ncccc12 | -4.48%
13 | CCC(C)=O | -6.3%
14 | Cc1ccc(N(SC(F)(Cl)Cl)S(=O)(=O)N(C)C)cc1 | -74.2%
15 | Brc1ccccc1-c1ccccc1 | -1.58%
16 | CC(CCl)OP(=O)(OC(C)CCl)OC(C)CCl (stereo not given) | -19.5%
17 | Nc1ccc(Cl)cc1Cl | -4.05%
18 | Brc1cc(Br)cc(Br)c1 | -1.12%
19 | O=C(O)/C=C/C(=O)O | 4.47% and 1.26%
20 | Cc1nnc2n1-c1sc(CCc3ccc(CC(C)C)cc3)cc1C(c1ccccc1Cl)=NC2C (stereo not given) | -59.4% [at 42.5 µM]
21 | CO/C=C(/C(=O)OC)c1ccccc1Oc1cc(Oc2ccccc2C#N)ncn1 | -64.5%
22 | CC1COC(Cn2cncn2)(c2ccc(Oc3ccc(Cl)cc3)cc2Cl)O1 (stereo not given) | -64.8%

Row | SMILES | activity change, positive = activation
23 | CCc1cccc(C)c1N | 10.2%
24 | CNc1ccccc1 | -1.42%
25 | CCCCC(CC)COC(=O)c1ccc(C(=O)OCC(CC)CCCC)cc1 (stereo not given) | 0.923%
26 | CC(c1ccccc1)(c1ccc(O)cc1)c1ccc(O)cc1 | -53.1%
27 | COc1ccccc1[N+](=O)[O-] | 4.31%
28 | Nc1ccc([N+](=O)[O-])cc1 | -29.9%
29 | c1ccc2c(c1)Sc1ccccc1N2CC1CN2CCC1CC2 (stereo not given) | -49.8% [at 42.5 µM]
30 | CCN(CC)C(=O)Cl | -1.51%
31 | NC(=Nc1ccccc1)Nc1ccccc1 | 17.6% (active)
32 | O=C(Nc1ccccc1-c1ccc(Cl)cc1)c1cccnc1Cl | -31.8%
33 | O=C(c1ccccc1)C(Cl)Cl | -27.3%
34 | O=[N+]([O-])c1c(Cl)c(Cl)cc(Cl)c1Cl | 0.621%
35 | CN1CSC(=S)N(C)C1 | -78.8% and -76.3%
36 | Cc1ccc([N+](=O)[O-])c(C)c1 | -82.5%
37 | Cc1cc(C(C)(C)c2ccc(O)c(C)c2)ccc1O | -66.8%
38 | O=S(=O)(C(Cl)(Cl)Cl)C(Cl)(Cl)Cl | -70.9%
39 | CC(N)C(=O)OC(C)(C)Cc1ccc(Cl)cc1 (stereo not given) | 8.82% [at 42.5 µM]
40 | Cc1cccc(C)c1 | 1.06%
